Results reported in paper PMC7862700, “An all-to-all approach to the identification of sequence-specific readers for epigenetic DNA modifications on cytosine”.

Key:
Test in all cases: DAPPL (digital affinity profiling via proximity ligation, sequencing); 10 mM Tris-HCl pH 7.5, 50 mM NaCl, 1 mM DTT, 4% glycerol, room temperature, 30 min; GST-TFs on glutathione beads, 16-mer random dsDNA library, 0.1% formaldehyde crosslink after washing; high values mean tight binding
FEV = target: T1, FEV (Homo sapiens, UniProt Q99581 1-238); settings: protein: recombinant; tags: N-terminal GST; dsDNA, one strand shown
T1 sequence: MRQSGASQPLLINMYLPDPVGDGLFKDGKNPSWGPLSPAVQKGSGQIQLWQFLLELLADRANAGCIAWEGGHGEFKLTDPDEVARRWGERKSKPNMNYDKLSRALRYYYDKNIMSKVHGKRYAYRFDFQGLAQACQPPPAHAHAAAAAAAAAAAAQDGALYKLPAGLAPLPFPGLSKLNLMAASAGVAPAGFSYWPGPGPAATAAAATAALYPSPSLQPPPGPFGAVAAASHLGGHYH
Outline: (§1)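 Sequencing on an Illumina NextSeq500 followed washing, crosslinking with 0.1% formaldehyde, proximity ligation (BsaI/T4 ligase, 1 h, 37 °C) and PCR amplification of pools that had been incubated for 30 min at room temperature with 200 nmole of a random double-stranded 16-mer DNA library in Tris/NaCl/DTT/glycerol buffer. Each pool held DNA-barcoded human transcription factors, expressed in yeast as GST fusions and captured on glutathione beads, plus a tag-only sample. Binding signal is a hexamer's read frequency for a factor divided by its frequency in the tag-only sample.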

ETV5 = ETV5 (Homo sapiens, UniProt P41161 1-510); settings: protein: recombinant; tags: N-terminal GST; dsDNA, one strand shown
Outline: as §1

HSF1 = HSF1 (Homo sapiens, UniProt Q00613 1-529); settings: protein: recombinant; tags: N-terminal GST; chain copies: 3; dsDNA, one strand shown
Outline: as §1

SPIC = target: T2, SPIC (Homo sapiens, UniProt Q8N5J4 1-248); settings: protein: recombinant; tags: N-terminal GST; dsDNA, one strand shown
T2 sequence: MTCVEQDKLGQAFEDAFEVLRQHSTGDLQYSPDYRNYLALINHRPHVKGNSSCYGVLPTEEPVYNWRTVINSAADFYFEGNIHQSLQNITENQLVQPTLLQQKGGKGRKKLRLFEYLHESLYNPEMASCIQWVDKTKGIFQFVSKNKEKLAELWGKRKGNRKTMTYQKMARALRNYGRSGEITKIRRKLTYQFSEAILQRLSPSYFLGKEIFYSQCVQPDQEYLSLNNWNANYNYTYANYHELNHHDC
Outline: as §1

ELF4 = ELF4 (Homo sapiens, UniProt Q99607 1-663); settings: protein: recombinant; tags: N-terminal GST; dsDNA, one strand shown
Outline: as §1

ELK4 = target: T3, ELK4 (Homo sapiens, UniProt P28324-2 1-405); settings: protein: recombinant; tags: N-terminal GST; dsDNA, one strand shown
T3 sequence: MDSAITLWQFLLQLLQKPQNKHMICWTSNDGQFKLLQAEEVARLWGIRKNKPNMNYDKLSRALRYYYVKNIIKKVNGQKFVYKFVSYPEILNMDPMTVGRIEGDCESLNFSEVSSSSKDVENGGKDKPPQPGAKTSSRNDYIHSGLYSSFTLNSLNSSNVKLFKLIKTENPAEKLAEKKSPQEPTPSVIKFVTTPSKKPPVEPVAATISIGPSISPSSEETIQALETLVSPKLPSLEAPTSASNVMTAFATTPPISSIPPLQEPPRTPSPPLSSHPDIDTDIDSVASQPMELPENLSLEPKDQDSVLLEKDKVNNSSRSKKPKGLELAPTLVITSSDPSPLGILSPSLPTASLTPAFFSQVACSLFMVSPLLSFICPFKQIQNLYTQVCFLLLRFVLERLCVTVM
Outline: as §1

ETV2 = target: T4, ETV2 (Homo sapiens, UniProt O00321 1-342); settings: protein: recombinant; tags: N-terminal GST; dsDNA, one strand shown
T4 sequence: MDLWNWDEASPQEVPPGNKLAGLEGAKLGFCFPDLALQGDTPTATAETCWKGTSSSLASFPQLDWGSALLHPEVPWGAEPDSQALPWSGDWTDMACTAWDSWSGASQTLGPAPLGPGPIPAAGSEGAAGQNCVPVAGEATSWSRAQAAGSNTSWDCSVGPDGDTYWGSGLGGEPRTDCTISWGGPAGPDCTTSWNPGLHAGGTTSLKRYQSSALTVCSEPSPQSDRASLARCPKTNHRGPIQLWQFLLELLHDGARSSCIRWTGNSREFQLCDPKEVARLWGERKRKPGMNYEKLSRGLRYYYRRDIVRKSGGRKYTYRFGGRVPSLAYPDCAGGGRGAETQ
Outline: as §1

ELF3 = target: T5, ELF3 (Homo sapiens, UniProt P78545 1-371); settings: protein: recombinant; tags: N-terminal GST; dsDNA, one strand shown
T5 sequence: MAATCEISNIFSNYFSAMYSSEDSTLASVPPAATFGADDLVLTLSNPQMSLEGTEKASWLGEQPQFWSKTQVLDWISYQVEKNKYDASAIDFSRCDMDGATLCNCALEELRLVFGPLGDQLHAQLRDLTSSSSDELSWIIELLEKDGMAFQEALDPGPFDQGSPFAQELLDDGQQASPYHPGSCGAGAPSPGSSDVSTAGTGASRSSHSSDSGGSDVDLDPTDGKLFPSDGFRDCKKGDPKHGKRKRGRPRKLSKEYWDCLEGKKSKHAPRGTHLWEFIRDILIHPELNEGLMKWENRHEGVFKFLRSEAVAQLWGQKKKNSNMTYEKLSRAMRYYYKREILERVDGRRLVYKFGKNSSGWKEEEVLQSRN
Outline: as §1

CRX = CRX (Homo sapiens, UniProt O43186 1-299); settings: protein: recombinant; tags: N-terminal GST; dsDNA, one strand shown
Outline: as §1

ETV1 = ETV1 (Homo sapiens, UniProt P50549 1-477); settings: protein: recombinant; tags: N-terminal GST; dsDNA, one strand shown
Outline: as §1

CRX, sequence (O43186 whole entry): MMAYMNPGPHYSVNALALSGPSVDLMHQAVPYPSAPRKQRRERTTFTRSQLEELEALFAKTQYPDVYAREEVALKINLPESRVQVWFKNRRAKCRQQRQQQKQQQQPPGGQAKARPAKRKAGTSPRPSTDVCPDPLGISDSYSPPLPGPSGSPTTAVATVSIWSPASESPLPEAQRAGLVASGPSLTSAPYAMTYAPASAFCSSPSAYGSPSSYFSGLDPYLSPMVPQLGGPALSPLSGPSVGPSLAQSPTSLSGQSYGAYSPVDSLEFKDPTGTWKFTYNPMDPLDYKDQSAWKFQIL
ELF4, sequence (Q99607 whole entry): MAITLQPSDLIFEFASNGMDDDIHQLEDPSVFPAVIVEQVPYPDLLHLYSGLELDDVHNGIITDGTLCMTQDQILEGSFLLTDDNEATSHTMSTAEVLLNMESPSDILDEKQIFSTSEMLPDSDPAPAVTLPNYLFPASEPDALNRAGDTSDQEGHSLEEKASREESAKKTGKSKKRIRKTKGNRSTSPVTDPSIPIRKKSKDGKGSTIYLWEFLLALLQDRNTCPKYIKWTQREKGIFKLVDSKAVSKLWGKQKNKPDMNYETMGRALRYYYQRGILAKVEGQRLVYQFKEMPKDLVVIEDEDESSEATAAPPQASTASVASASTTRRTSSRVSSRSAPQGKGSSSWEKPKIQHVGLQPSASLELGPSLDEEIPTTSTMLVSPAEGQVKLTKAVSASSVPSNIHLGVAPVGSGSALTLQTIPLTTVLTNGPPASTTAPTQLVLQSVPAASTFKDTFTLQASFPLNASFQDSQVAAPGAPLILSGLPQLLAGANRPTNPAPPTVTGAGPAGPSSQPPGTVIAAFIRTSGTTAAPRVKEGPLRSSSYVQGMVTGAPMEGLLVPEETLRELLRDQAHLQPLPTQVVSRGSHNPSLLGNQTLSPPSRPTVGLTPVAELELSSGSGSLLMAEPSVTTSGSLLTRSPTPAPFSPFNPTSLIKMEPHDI
ETV1, sequence (P50549 whole entry): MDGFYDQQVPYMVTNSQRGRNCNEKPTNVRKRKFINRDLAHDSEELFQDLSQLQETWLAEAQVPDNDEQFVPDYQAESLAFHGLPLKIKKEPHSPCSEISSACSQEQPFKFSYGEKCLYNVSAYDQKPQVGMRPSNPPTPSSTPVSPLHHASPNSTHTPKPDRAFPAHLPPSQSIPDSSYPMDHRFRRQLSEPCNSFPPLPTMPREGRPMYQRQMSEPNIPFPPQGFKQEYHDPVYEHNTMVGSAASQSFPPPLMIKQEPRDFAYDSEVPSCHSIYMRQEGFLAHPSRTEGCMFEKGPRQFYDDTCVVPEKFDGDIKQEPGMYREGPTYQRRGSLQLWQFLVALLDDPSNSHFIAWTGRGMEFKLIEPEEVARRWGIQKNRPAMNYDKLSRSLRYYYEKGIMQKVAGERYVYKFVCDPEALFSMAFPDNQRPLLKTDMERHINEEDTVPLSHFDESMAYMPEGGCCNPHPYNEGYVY
ETV5, sequence (P41161 whole entry): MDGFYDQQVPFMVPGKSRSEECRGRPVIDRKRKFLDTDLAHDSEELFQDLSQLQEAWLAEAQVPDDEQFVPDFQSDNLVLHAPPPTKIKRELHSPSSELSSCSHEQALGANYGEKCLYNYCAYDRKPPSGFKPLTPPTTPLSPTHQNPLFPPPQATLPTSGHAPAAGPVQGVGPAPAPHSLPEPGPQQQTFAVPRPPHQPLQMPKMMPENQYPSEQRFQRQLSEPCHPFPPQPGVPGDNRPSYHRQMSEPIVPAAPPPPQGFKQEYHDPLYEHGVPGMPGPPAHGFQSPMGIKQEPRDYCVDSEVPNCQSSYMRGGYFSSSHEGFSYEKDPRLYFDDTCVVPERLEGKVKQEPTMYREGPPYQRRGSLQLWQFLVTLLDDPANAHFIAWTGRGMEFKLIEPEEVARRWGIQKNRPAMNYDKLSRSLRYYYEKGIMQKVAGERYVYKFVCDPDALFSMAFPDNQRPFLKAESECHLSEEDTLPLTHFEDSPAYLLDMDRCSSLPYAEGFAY
HSF1, sequence (Q00613 whole entry): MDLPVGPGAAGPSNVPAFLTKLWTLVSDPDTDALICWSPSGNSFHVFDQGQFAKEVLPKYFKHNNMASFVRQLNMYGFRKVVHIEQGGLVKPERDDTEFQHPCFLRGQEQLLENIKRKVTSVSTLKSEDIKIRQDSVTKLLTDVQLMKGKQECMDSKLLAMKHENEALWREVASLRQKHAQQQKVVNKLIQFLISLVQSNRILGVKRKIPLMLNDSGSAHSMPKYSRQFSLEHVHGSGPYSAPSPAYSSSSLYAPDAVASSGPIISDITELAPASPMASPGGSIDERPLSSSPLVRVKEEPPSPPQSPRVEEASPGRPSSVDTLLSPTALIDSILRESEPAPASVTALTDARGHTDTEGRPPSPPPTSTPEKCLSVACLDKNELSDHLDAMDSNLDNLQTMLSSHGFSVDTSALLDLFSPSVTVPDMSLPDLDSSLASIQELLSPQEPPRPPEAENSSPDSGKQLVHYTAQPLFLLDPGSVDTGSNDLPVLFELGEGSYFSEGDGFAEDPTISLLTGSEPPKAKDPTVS

Row | Sequence | binding signal (FEV) | binding signal (ETV5) | binding signal (HSF1) | binding signal (SPIC) | binding signal (ELF4) | binding signal (ELK4) | binding signal (ETV2) | binding signal (ELF3) | binding signal (CRX) | binding signal (ETV1)
1 | TATAAA | 1.16 fold enrichment (6-mer frequency, TF over GST control) | 1.18 fold enrichment (6-mer frequency, TF over GST control) | 1.47 fold enrichment (6-mer frequency, TF over GST control) | 1.26 fold enrichment (6-mer frequency, TF over GST control) | 1.23 fold enrichment (6-mer frequency, TF over GST control) | 1.32 fold enrichment (6-mer frequency, TF over GST control) | 1.2 fold enrichment (6-mer frequency, TF over GST control) | 1.33 fold enrichment (6-mer frequency, TF over GST control) | 1.85 fold enrichment (6-mer frequency, TF over GST control) | 1.16 fold enrichment (6-mer frequency, TF over GST control)
2 | ATCTCG | 1.19 fold enrichment (6-mer frequency, TF over GST control) | 1.35 fold enrichment (6-mer frequency, TF over GST control) | 2.44 fold enrichment (6-mer frequency, TF over GST control) | 1.19 fold enrichment (6-mer frequency, TF over GST control) | 1.32 fold enrichment (6-mer frequency, TF over GST control) | 1.42 fold enrichment (6-mer frequency, TF over GST control) | 1.51 fold enrichment (6-mer frequency, TF over GST control) | 1.55 fold enrichment (6-mer frequency, TF over GST control) | 1.92 fold enrichment (6-mer frequency, TF over GST control) | 1.46 fold enrichment (6-mer frequency, TF over GST control)
3 | CTGTAC | 1.44 fold enrichment (6-mer frequency, TF over GST control) | 1.34 fold enrichment (6-mer frequency, TF over GST control) | 1.02 fold enrichment (6-mer frequency, TF over GST control) | 1.41 fold enrichment (6-mer frequency, TF over GST control) | 1.33 fold enrichment (6-mer frequency, TF over GST control) | 1.43 fold enrichment (6-mer frequency, TF over GST control) | 1.39 fold enrichment (6-mer frequency, TF over GST control) | 1.26 fold enrichment (6-mer frequency, TF over GST control) | 1.06 fold enrichment (6-mer frequency, TF over GST control) | 1.42 fold enrichment (6-mer frequency, TF over GST control)
4 | ACGGAT | 1.54 fold enrichment (6-mer frequency, TF over GST control) | 1.32 fold enrichment (6-mer frequency, TF over GST control) | 1.18 fold enrichment (6-mer frequency, TF over GST control) | 1.38 fold enrichment (6-mer frequency, TF over GST control) | 1.19 fold enrichment (6-mer frequency, TF over GST control) | 1.12 fold enrichment (6-mer frequency, TF over GST control) | 1.2 fold enrichment (6-mer frequency, TF over GST control) | 1.3 fold enrichment (6-mer frequency, TF over GST control) | 1.61 fold enrichment (6-mer frequency, TF over GST control) | 1.23 fold enrichment (6-mer frequency, TF over GST control)
